Data on five compounds can be found in PubChem BioAssay (NCATS).

Molecules are shown by their SMILES. Where “and” joins values, the source holds several entries; their conditions need not be identical. Equal values may be shown once. A number with no mark means an inactive call. Records with an inconclusive call do not appear. Calls of active or inactive are those of the source. Unless noted, calls come from the whole dose curve; as a rule, active = well fitted curve in the direction sought with a large enough effect; inconclusive = small, poorly fitted or top-dose-only effect, or another doubt; inactive = no such curve, though single readings can be large; an effect the other way counts as inactive or inconclusive.

Experiment [1] can be described thus: Cell Viability - MRC5 (AID 434; calls by dose curve;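 note: potency is the fitted concentration of half-maximal effect; cells exposed to compound for 40 hours at 37 °C; potency reflects cytotoxicity seen as loss of intracellular ATP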). The settings on record: MRC5 lung fibroblast viability, qHTS. The method in brief:
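ATP luminescence read-out (CellTiter-Glo, 20 min RT) after 40 hr, 37 °C compound exposure of 1500 MRC5 cells/well. Data normalized to DMSO (basal) and 100 uM tamoxifen (100% inhibition); AC50 from standard Hill equation.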
On the technique in general: In qHTS, concentration-response curves come from the screen itself.

Experiment [2] can be described thus: Cell Viability - HUV-EC-C (AID 542).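 Note: cells exposed to compound for 40 hours; % is set by controls: 0 for no effect and ±100 for the full control effect; nearly all actives have a fitted effect of over 35% in size.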 The following applies: HUV-EC-C endothelial cell viability, qHTS; series mostly up to 92.2 µM. Put shortly: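 Cells were seeded at 1000 per well and incubated 5 hr at 37 °C before compound addition. After 40 hr at 37 °C, CellTiter-Glo reagent was added for 20 min and luminescence read. AC50 values came from Hill-equation modelling.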

Experiment [3] in a line: Cellular Toxicity (caspase-3) HepG2 (AID 654).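 Note: cells exposed to compound for 16 hours before reading; 0% = DMSO alone and 100% = caspase signal from 100 µM tamoxifen.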 The following applies: HepG2 caspase-3 activation, luminescence; series mostly up to 92.2 µM. Put shortly: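 Caspase 3/7 activation in HepG2 is measured as rising luminescence after a 16 hr treatment at 37 °C. Values are scaled between DMSO basal and 100 uM tamoxifen, and AC50 is fitted with the Hill equation.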
Experiment [4] in a line: Cellular Toxicity (caspase-3) HUV-EC-C (AID 656). The following applies: HUV-EC-C cells, caspase-3 activation (apoptosis); series mostly up to 92.2 µM. The method in brief:
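Read-out: luminescence proportional to caspase 3/7 activity, measured 20 min after adding Caspase-Glo 3/7 reagent. Cells (HUV-EC-C) had received compound for 16 hr at 37°C. Increases relative to DMSO and 100 uM tamoxifen gave concentration-response AC50 values.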

Experiment [5] is described as follows: Cellular Toxicity (caspase-3) MRC-5 (AID 659). The following applies: MRC-5 cells, luminescence, normalized: DMSO 0%, 10 µM staurosporine 100%; series mostly up to 91.7 µM. Put shortly:
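MRC-5 fibroblasts, 1500/well; 16 h cpd, 37 °C; Caspase-Glo 3/7, 1 h RT; lumi read. Norm: DMSO = 0%, 10 uM staurosporine = 100%. Hill-fit AC50 from qHTS conc-response.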

Experiment [6] in a line: Cellular Toxicity (caspase-3) SK-N-SH (AID 661). The following applies: SK-N-SH caspase-3 activation, qHTS, DMSO as zero, staurosporine as full; series mostly up to 91.7 µM. The method in brief:
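Cells were seeded and incubated 5 hr at 37 °C, dosed with compound over a concentration range for 16 hr, then given Caspase-Glo 3/7 reagent for 1 hr at room temperature before luminescence reading.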

Experiment [7] can be described thus: Cellular Toxicity (caspase-3) Hek293 (AID 664).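 Note: cells exposed to compound for 16 h at 37 °C before readout.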 The settings on record: HEK293 caspase-3 activation, DMSO = 0%, 100 µM tamoxifen = 100%; at 92.2 µM (top of the series). Put shortly:
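qHTS, HEK293 (human embryonic kidney), 16 h cpd exposure in complete medium. Caspase-3/7 activation = luminescence increase; normalized to DMSO/100 uM tamoxifen; Hill-fit AC50.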

Experiment [8] can be described thus: Cellular Toxicity (caspase-3) N2a (AID 665).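 Note: compound exposure lasted 16 h at 37 °C before readout.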 The settings on record: N2a cells, luminescence, normalized: DMSO 0%, 10 µM staurosporine 100%; series mostly up to 92.2 µM. The method in brief:
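Caspase-3/7 activation, measured as increased luminescence from aminoluciferin release, is quantified in mouse N2a cells exposed to compounds for 16 h. Values are normalized to DMSO and 10 uM staurosporine, with AC50 derived by Hill modelling.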

A short description of experiment [9]: Cellular Toxicity (caspase-3) NIH 3T3 (AID 666).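 Note: caspase signal read after 16 h compound exposure; 0% = DMSO basal and 100% = 100 µM tamoxifen stimulation.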 The following applies: NIH 3T3 caspase-3 activation, apoptosis/toxicity, 0% DMSO, 100% is 100 µM tamoxifen; series mostly up to 92.2 µM. Put shortly:
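Cells were plated at 1000 per well and incubated 5 hr at 37°C, then compound was added for 16 hr. Caspase-Glo 3/7 reagent followed for 20 min at room temperature before luminescence was read.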

Experiment [10] is described as follows: Cellular Toxicity (caspase-3) Renal Proximal Tubule (AID 667).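 Note: cells exposed to compound for 16 hours at 37 °C before detection.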 The following applies: renal proximal tubule cells, primary cells freshly taken from rat; Potency: caspase-3 activation; series mostly up to 91.7 µM. Put shortly: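 In qHTS format, rat primary proximal tubule cells seeded at 1000 per well are exposed to compounds for 16 hours at 37 °C. An increase in Caspase-Glo 3/7 luminescence indicates caspase activation.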

Experiment [11] in a line: MultiTox-Fluor Cytotoxicity Assay - LYMP1-001 - Dead Cells (AID 946). Note: potency is the fitted concentration of half-maximal effect. The following applies: LYMP1-001 lymphoblastoid cells, dead-cell protease fluorescence; series mostly up to 92.2 µM. Put shortly:
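LYMP1-001 lymphoblastoid cells (2500/well) treated 16 h at 37 C. Dead-cell protease cleavage of bis-AAF-R110 read at Ex/Em 485/520. Normalized to DMSO and 15 uM tetraoctylammonium bromide; AC50 from Hill fits.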

The nature of experiment [12]: MultiTox-Fluor Cytotoxicity Assay - LYMP1-003 - Dead Cells (AID 961). Note: nearly all actives have a fitted effect of over 70% in size. Note: potency is the fitted concentration of half-maximal effect. The following applies: LYMP1-003 lymphoblastoid cells, dead-cell protease fluorescence; series mostly up to 92.2 µM. Put shortly: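 LYMP1-003 human lymphoblastoid cells (2500/well) exposed to compound 16 h at 37 C in complete medium; dead-cell protease read with bis-AAF-R110 fluorescence (Ex/Em 485/520) after 60 min at room temperature. Normalized to DMSO and 15 uM tetraoctylammonium bromide; AC50 from Hill fit.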

The nature of experiment [13]: MultiTox-Fluor Cytotoxicity Assay - LYMP1-003 - Live Cells (AID 962).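 Note: 0% = DMSO only and full loss = 92 µM tetraoctylammonium bromide; cytotoxic hits lower the live-cell protease signal.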 The following applies: LYMP1-003 lymphoblastoid cells, MultiTox-Fluor live-cell protease fluorescence; series mostly up to 92.2 µM. Put shortly:
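Acute cytotoxicity is scored as a drop in live-cell protease activity in human lymphoblastoid LYMP1-003 cells after 16 hr compound exposure at 37 C. AC50 values come from Hill-equation modelling of concentration-response data.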

The nature of experiment [14]: Cell Viability - LYMP1-003 - Assay at 24 hr (AID 963).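 Note: plate controls were DMSO only for no effect and tetraoctylammonium bromide positive control for full effect.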 The settings on record: LYMP1-003 lymphoblastoid cell viability; series mostly up to 92.2 µM. The method in brief:
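Cytotoxicity is scored as a concentration-dependent fall in ATP-linked luciferase signal in human lymphoblastoid LYMP1-003 cells treated 24 hr at 37 C in complete culture medium.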

The nature of experiment [15]: Cell Viability - LYMP1-002 - Assay at 24 hr (AID 993). Note: % is set by controls: 0 for no effect and ±100 for the full control effect. The following applies: LYMP1-002 lymphoblastoid cells viability; series mostly up to 92.2 µM. Put shortly:
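Acute toxicity is measured as concentration-dependent loss of cellular ATP in a human lymphoblastoid line (Coriell LYMP1-002) after 24 h treatment in complete medium. ATP is quantified by luciferase luminescence and AC50 derived by Hill modelling.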

A short description of experiment [16]: qHTS Assay for Identification of Small Molecule Inducers of Hypoxia Response (AID 2120; active = well fitted curve in the direction sought with a large enough effect in the signal ratio, with a control signal flat, not every such curve was filed as active; the % refers to the signal ratio; note: 0% is about no effect). The following applies: hypoxia response reporter cells, beta-lactamase ratio readout; series mostly up to 104 µM. Put shortly: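 Cell-based qHTS for reporter induction: hypoxia response element controlled beta-lactamase in ME-180 cells. Compounds incubated 17 h at 37 degrees C; activity from blue/green (460/530 nm) ratio, inducers ranked by AC50.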

Experiment [17] has as its target Peroxisome proliferator-activated receptor alpha (Homo sapiens) (UniProt Q07869). As to the kind of experiment: qHTS assay for small molecule agonists of the peroxisome proliferator-activated receptor alpha (PPARalpha) signaling pathway (AID 651778). Note: % of control where 0% means no effect. The settings on record: PathHunter PPARalpha complementation, chemiluminescence, 6 h; max response: hits give high values. Put shortly:
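Enzyme-fragment complementation assay in which ligand-bound PPARalpha translocates and forms an active enzyme that generates chemiluminescence. Cells were plated overnight, exposed to compound for 6 hr at 37 C, and then given detection reagent for 60 min at room temperature.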

The nature of experiment [18]: qHTS assay for small molecule agonists of the antioxidant response element (ARE) signaling pathway measured by Nrf2-dependant transcriptional activity - cell viability counter screen (AID 720653; active = well fitted curve in the direction sought with a large enough effect in the repeat runs; an effect the other way counts as inactive or inconclusive; note: % is set by controls: 0 for no effect and ±100 for the full control effect). The following applies: ARE-bla HepG2 viability, CellTiter-Glo ATP luminescence, 16 h; max response: hits give low values. Put shortly: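 ARE-bla HepG2 cells treated with compounds for 16 h at 37C; this counter screen measures viability as intracellular ATP by CellTiter-Glo luminescence after 30 min at room temperature.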

Experiment [19] can be described thus: qHTS assay for cell viability of HEK293 cells (AID 743288). For max response: % is set by controls: 0 for no effect and ±100 for the full control effect. Note: nearly all actives have a fitted effect of over 50% in size. Note: potency is the fitted concentration of half-maximal effect. The following applies: ATP luminescence (CellTiter-Glo), 18 h; max response: hits give low values. The method in brief:
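Quantitative high-throughput screen: compounds were pinned onto parental HEK293 cells (2,000 per well) after a minimum 5 h settling at 37 C, incubated 18 h at 37 C, and intracellular ATP measured by luciferase luminescence.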

Experiment [20] can be described thus: qHTS assay for cell viability of the p53RE-bla HCT-116 cell line (AID 743292). Note: % is set by controls: 0 for no effect and ±100 for the full control effect; nearly all actives have a fitted effect of over 55% in size. The settings on record: p53RE-bla HCT-116 viability, ATP luminescence, 16 h; series mostly up to 95 µM. Put shortly:
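ATP-based luminescence, 16 h compound exposure at 37 C, p53RE-bla HCT-116 cells at 4,000/well.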

Chain of Peroxisome proliferator-activated receptor alpha (Homo sapiens) (Q07869 whole entry, looked up, the tested form may be a part): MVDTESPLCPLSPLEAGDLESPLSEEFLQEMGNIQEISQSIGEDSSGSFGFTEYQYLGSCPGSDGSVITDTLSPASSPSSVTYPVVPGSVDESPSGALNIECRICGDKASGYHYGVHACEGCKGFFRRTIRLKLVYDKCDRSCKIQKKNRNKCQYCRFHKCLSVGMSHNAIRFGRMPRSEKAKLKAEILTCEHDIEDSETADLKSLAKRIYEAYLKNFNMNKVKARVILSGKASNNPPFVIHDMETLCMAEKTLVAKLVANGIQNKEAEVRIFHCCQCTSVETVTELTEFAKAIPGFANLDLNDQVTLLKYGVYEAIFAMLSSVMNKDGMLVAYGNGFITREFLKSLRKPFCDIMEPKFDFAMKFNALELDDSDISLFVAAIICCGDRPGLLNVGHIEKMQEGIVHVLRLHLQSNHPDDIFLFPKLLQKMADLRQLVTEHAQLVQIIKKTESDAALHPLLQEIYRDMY

In the case of `c1ccc2c(c1)ccc1ccccc12`, the Potency in experiment [1] is > 92 µM. The Potency entry in [2], in [3], in [4], in experiment [10], in experiment [11] and in [12] was “inactive” each time. Besides, the Potency entry in experiment [13], in experiment [14], in [15], in experiment [16] and in experiment [20] was “inactive” in each case. Also, the call in experiment [5], in experiment [6], in experiment [8] and in [9] was inactive. In addition, the caspase-3 activation in [7] was -0.803%. Besides, the max response was -2.79% and 0.0819% in experiment [17]; -0.337% and -2.44% in [18]; 2.85% and -2.95% in [19].

Consider `O=Nc1ccc(Nc2ccccc2)cc1`, for which the Potency entry in experiment [3], in experiment [4], in experiment [10], in experiment [16] and in experiment [20] was “inactive” throughout. For the same compound, the compound was classed as inactive in experiment [5], in experiment [6], in experiment [8] and in [9]. For the same compound, the caspase-3 activation in experiment [7] is -5.38%. For the same compound, the max response is -0.677% and -6.11% in experiment [17]; -2.32% and -16.8% in experiment [18]. Moreover, the Potency in [19] was 39.8 µM (active) and 20 µM (active).

With `O=C=Nc1ccc(Cl)c(Cl)c1`, the Potency entry in experiment [3], in experiment [4], in [10], in experiment [13], in experiment [14] and in experiment [15] was “inactive” throughout. Also, the Potency result in experiment [16] and in [20] was “inactive” throughout. Besides, the compound was called inactive in experiment [5], in experiment [6], in [8] and in experiment [9]. For the same compound, the caspase-3 activation in experiment [7] was 9.15%. For the same compound, the max response was 21.6% in [17] and -6.45% in experiment [18].

For `CN(C)c1ccc(C(=N)c2ccc(N(C)C)cc2)cc1`, the Potency entry in experiment [3], in experiment [4], in experiment [10], in [14], in [15] and in experiment [16] was “inactive” each time. The Potency result in experiment [20] is “inactive”. Besides, the outcome in experiment [5], in [8] and in experiment [9] was inactive. The caspase-3 activation in experiment [7] is 7.49%. In addition, the Potency in experiment [11] was 39.8 µM (active); in experiment [12], 50.1 µM (active). Moreover, the max response was -0.198% in [17] and -25.3% in experiment [18].

In the case of `C=C(C#N)C(=O)OCC`, the Potency in experiment [1] was > 92 µM. The Potency result in experiment [2], in experiment [3], in experiment [4], in experiment [10], in [11] and in [12] was “inactive” throughout. In addition, the Potency result in experiment [13], in experiment [14], in experiment [15], in experiment [16] and in experiment [20] was “inactive” throughout. In addition, the outcome in [5], in experiment [6], in experiment [8] and in [9] was inactive. For the same compound, in [7], the caspase-3 activation is -3.19%. The max response in experiment [17] was -1.15%; in experiment [18], -14.3%; in [19], -12.8%.
